# Measurements from article PMC7862700, “An all-to-all approach to the identification of sequence-specific readers for epigenetic DNA modifications on cytosine”.
# What was measured:
# Test in all cases: DAPPL (digital affinity profiling via proximity ligation, sequencing); 10 mM Tris-HCl pH 7.5, 50 mM NaCl, 1 mM DTT, 4% glycerol, room temperature, 30 min; GST-TFs on glutathione beads, 16-mer random dsDNA library, 0.1% formaldehyde crosslink after washing; high values mean tight binding
# HSF1 = HSF1 (Homo sapiens, UniProt Q00613 1-529); conditions: protein: recombinant; tags: N-terminal GST; chain copies: 3; dsDNA, one strand shown
# Sequence of HSF1 (Q00613 whole entry, the tested form may be a part): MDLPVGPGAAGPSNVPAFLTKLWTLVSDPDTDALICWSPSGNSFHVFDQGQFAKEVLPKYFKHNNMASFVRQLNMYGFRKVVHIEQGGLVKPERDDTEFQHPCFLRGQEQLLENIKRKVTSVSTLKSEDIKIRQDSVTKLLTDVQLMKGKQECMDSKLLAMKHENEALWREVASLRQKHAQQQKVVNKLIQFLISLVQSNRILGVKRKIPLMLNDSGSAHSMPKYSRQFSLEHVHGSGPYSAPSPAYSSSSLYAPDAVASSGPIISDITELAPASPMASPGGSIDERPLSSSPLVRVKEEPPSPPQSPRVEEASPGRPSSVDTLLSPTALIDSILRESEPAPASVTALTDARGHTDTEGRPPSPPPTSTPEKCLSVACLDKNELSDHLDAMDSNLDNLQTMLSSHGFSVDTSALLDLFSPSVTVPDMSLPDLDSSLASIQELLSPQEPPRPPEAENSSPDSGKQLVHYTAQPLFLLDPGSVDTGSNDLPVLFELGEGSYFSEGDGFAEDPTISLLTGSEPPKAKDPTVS
# How it was run: (§1)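 In yeast, human transcription factors were expressed with a GST fusion, then pulled down on glutathione beads and given DNA barcodes. Pooled with a tag-only sample, they were exposed to 200 nmole of a 16-mer random double-stranded DNA library (Tris/NaCl/DTT/glycerol buffer, room temperature, 30 min), washed, crosslinked with 0.1% formaldehyde, proximity-ligated using BsaI/T4 ligase for 1 h at 37 °C, PCR-amplified and read on an Illumina NextSeq500. Each hexamer's frequency of reads for a factor, divided by the matching frequency for the tag-only sample, gives the binding signal.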
# SPIC = target: T1, SPIC (Homo sapiens, UniProt Q8N5J4 1-248); conditions: protein: recombinant; tags: N-terminal GST; dsDNA, one strand shown
# T1 sequence: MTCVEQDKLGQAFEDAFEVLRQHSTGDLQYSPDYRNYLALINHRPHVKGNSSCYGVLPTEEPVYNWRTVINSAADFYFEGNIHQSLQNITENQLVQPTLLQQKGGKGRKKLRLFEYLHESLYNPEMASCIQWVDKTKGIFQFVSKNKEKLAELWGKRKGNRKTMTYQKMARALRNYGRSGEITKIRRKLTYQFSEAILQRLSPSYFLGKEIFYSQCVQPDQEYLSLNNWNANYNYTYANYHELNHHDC
# How it was run: as §1
# ELK1 = target: T2, ELK1 (Homo sapiens, UniProt P19419 1-428); conditions: protein: recombinant; tags: N-terminal GST; dsDNA, one strand shown
# T2 sequence: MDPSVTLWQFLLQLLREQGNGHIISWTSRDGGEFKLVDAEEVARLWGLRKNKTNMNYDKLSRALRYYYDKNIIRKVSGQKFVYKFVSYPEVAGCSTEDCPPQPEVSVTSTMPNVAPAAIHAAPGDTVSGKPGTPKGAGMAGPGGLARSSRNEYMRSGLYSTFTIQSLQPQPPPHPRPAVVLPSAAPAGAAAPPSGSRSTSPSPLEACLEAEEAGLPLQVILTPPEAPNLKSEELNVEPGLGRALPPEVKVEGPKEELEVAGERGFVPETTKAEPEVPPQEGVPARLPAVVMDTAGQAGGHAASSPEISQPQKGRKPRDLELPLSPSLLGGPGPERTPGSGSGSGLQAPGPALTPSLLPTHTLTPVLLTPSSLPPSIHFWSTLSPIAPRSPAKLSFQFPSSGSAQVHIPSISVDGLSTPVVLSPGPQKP
# How it was run: as §1
# ELF1 = ELF1 (Homo sapiens, UniProt P32519 1-619); conditions: protein: recombinant; tags: N-terminal GST; dsDNA, one strand shown
# Sequence of ELF1 (P32519 whole entry): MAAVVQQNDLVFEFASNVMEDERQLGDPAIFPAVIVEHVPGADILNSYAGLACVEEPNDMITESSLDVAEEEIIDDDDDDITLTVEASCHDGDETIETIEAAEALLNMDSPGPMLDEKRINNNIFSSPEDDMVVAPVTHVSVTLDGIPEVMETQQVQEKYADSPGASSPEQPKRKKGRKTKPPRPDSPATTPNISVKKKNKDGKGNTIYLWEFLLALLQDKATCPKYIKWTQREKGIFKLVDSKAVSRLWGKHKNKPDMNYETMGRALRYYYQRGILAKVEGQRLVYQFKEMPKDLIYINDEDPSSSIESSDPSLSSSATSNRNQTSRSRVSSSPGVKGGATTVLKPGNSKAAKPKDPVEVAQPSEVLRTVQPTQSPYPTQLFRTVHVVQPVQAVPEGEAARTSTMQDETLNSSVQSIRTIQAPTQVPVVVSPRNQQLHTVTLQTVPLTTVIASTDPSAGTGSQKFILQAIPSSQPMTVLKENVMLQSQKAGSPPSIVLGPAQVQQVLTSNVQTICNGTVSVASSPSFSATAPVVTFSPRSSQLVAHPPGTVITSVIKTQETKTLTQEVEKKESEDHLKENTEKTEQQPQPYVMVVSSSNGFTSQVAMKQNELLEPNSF
# How it was run: as §1
# SPI1 = SPI1 (Homo sapiens, UniProt P17947 1-270); conditions: protein: recombinant; tags: N-terminal GST; dsDNA, one strand shown
# How it was run: as §1
# SPIB = SPIB (Homo sapiens, UniProt Q01892 1-262); conditions: protein: recombinant; tags: N-terminal GST; dsDNA, one strand shown
# Sequence of SPIB (Q01892 whole entry): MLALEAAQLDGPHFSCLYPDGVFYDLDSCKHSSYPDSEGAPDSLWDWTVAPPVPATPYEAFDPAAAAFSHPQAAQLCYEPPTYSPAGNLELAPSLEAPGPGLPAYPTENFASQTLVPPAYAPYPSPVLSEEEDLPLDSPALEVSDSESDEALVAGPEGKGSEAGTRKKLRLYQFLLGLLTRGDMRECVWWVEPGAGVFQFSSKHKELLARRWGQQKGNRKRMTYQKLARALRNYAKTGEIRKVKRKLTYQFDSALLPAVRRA
# How it was run: as §1
# ELK4 = target: T3, ELK4 (Homo sapiens, UniProt P28324-2 1-405); conditions: protein: recombinant; tags: N-terminal GST; dsDNA, one strand shown
# T3 sequence: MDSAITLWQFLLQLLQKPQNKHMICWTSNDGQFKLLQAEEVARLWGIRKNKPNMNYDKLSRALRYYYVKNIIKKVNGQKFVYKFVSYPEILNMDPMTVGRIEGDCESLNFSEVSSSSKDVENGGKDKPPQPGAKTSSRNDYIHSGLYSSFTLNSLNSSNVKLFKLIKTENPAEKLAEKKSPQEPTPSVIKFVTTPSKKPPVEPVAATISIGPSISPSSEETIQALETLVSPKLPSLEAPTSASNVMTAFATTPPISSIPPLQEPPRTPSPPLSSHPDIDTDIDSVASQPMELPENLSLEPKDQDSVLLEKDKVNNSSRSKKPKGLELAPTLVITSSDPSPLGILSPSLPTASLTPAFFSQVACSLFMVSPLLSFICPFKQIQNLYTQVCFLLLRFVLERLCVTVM
# How it was run: as §1
# ELF3 = target: T4, ELF3 (Homo sapiens, UniProt P78545 1-371); conditions: protein: recombinant; tags: N-terminal GST; dsDNA, one strand shown
# T4 sequence: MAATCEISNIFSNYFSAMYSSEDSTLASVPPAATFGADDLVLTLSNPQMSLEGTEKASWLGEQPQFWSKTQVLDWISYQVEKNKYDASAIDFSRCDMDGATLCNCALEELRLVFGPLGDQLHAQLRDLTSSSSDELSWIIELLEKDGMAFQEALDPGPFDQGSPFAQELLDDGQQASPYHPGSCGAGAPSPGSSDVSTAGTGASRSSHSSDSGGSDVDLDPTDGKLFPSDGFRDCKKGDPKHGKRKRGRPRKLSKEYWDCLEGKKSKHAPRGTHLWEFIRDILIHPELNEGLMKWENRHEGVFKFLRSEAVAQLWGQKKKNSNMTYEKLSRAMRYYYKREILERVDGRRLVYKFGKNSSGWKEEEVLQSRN
# How it was run: as §1
# ETV1 = ETV1 (Homo sapiens, UniProt P50549 1-477); conditions: protein: recombinant; tags: N-terminal GST; dsDNA, one strand shown
# Sequence of ETV1 (P50549 whole entry): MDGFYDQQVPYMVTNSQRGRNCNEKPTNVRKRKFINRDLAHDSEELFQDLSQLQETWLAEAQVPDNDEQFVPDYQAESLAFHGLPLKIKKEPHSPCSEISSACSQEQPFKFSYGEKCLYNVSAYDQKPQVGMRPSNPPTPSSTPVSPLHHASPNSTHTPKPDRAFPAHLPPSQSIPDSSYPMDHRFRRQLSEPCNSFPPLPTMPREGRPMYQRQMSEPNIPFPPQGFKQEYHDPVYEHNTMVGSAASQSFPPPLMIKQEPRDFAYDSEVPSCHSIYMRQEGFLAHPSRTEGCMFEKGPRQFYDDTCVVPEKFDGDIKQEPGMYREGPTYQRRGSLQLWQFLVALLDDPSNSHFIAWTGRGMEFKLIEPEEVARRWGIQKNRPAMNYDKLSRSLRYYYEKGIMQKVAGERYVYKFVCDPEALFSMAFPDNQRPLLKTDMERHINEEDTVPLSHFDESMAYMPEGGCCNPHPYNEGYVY
# How it was run: as §1
# ERF = target: T5, ERF (Homo sapiens, UniProt P50548 1-548); conditions: protein: recombinant; tags: N-terminal GST; dsDNA, one strand shown
# T5 sequence: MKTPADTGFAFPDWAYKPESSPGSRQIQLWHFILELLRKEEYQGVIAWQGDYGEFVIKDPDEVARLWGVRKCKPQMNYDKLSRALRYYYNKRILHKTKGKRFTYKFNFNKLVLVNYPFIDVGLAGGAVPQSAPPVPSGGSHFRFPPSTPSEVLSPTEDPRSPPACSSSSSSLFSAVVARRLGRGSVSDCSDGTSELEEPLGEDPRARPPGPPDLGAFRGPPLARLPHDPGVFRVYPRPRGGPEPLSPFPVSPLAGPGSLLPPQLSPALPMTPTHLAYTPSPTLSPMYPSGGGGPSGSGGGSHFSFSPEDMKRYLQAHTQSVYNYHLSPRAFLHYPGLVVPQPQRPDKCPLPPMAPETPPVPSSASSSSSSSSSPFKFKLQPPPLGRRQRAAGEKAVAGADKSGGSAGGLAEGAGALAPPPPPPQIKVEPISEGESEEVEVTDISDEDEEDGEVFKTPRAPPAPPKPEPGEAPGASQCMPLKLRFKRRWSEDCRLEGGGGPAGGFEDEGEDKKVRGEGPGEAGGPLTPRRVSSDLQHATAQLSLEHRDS
# How it was run: as §1
# ETS2 = target: T6, ETS2 (Homo sapiens, UniProt P15036 1-469); conditions: protein: recombinant; tags: N-terminal GST; dsDNA, one strand shown
# T6 sequence: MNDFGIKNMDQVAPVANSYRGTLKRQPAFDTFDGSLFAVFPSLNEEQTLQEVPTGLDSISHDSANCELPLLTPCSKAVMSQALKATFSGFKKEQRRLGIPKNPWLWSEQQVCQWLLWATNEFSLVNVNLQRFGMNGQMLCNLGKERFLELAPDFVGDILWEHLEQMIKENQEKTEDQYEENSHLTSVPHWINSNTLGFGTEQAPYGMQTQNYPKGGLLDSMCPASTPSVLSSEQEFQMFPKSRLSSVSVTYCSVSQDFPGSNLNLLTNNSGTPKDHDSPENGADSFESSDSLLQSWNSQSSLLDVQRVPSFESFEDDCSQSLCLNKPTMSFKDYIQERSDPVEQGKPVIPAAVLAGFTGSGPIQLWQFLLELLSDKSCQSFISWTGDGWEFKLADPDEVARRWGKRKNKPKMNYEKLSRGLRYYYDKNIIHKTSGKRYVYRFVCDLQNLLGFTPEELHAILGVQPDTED
# How it was run: as §1
# ETV3 = target: T7, ETV3 (Homo sapiens, UniProt P41162-2 1-143); conditions: protein: recombinant; tags: N-terminal GST; dsDNA, one strand shown
# T7 sequence: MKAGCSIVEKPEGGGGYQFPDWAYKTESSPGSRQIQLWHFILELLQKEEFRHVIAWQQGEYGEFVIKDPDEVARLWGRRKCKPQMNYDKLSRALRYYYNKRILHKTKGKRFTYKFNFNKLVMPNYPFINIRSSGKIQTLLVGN
# How it was run: as §1
# ERG = target: T8, ERG (Homo sapiens, UniProt P11308 1-479); conditions: protein: recombinant; tags: N-terminal GST; dsDNA, one strand shown
# T8 sequence: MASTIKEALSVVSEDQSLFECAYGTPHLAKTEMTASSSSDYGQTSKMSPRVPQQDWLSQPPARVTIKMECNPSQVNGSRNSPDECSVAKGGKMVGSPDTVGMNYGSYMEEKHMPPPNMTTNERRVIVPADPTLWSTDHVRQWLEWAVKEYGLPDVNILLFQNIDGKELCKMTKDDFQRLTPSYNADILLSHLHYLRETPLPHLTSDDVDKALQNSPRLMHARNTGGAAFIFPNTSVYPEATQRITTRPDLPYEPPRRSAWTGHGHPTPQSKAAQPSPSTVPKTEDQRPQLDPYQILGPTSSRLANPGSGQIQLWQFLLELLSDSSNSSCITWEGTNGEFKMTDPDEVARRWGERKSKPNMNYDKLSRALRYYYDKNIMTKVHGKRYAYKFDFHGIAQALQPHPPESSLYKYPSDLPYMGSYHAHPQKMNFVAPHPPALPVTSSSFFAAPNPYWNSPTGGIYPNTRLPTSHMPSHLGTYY
# How it was run: as §1
# ELF4 = ELF4 (Homo sapiens, UniProt Q99607 1-663); conditions: protein: recombinant; tags: N-terminal GST; dsDNA, one strand shown
# Sequence of ELF4 (Q99607 whole entry): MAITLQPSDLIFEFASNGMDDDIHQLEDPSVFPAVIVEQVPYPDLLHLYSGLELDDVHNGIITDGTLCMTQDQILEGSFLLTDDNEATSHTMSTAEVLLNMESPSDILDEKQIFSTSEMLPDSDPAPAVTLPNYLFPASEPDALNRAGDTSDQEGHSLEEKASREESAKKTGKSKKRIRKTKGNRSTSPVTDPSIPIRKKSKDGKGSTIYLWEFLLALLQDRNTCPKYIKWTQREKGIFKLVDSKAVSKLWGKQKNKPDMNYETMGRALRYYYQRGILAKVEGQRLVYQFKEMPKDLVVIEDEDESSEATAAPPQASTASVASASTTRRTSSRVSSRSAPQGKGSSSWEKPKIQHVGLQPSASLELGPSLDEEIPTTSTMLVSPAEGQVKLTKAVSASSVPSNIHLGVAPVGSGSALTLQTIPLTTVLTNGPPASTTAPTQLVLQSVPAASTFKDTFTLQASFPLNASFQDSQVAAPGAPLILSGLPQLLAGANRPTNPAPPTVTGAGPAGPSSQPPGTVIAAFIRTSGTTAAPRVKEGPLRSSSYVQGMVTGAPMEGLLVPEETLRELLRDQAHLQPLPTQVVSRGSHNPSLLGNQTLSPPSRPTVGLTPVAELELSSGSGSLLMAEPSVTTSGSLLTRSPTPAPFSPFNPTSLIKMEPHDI
# How it was run: as §1
# ETV3L = target: T9, ETV3L (Homo sapiens, UniProt Q6ZN32 1-361); conditions: protein: recombinant; tags: N-terminal GST; dsDNA, one strand shown
# T9 sequence: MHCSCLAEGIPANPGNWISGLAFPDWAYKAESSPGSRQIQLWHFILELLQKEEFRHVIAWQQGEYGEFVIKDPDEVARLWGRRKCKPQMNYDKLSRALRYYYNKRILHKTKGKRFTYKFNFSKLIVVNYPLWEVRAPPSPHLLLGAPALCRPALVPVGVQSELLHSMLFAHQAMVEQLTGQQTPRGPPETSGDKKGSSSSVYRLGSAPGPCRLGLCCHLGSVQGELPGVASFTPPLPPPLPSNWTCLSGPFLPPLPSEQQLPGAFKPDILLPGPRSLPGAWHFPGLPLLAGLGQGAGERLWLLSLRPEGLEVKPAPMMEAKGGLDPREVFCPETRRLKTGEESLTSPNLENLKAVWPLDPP
# How it was run: as §1
# ETV7 = target: T10, ETV7 (Homo sapiens, UniProt Q9Y603 1-341); conditions: protein: recombinant; tags: N-terminal GST; dsDNA, one strand shown
# T10 sequence: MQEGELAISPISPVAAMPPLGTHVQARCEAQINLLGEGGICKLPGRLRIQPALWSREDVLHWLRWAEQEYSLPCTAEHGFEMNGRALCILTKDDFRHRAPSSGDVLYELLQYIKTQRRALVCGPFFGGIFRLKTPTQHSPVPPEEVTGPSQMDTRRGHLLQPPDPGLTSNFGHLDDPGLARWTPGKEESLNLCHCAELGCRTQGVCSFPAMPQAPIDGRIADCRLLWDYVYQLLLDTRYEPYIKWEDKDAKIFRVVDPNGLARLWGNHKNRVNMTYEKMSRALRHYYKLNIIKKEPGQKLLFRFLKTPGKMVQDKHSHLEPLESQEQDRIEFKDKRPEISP
# How it was run: as §1
sequence,measurement,setting,value
TGTAGA,binding signal,HSF1,"1.12 fold enrichment (6-mer frequency, TF over GST control)"
same,binding signal,SPIC,"1.1 fold enrichment (6-mer frequency, TF over GST control)"
CCCTAG,binding signal,ELK1,"1.04 fold enrichment (6-mer frequency, TF over GST control)"
same,binding signal,ELF1,"1.06 fold enrichment (6-mer frequency, TF over GST control)"
same,binding signal,SPI1,"1 fold enrichment (6-mer frequency, TF over GST control)"
same,binding signal,SPIB,"1.05 fold enrichment (6-mer frequency, TF over GST control)"
same,binding signal,HSF1,"1.15 fold enrichment (6-mer frequency, TF over GST control)"
same,binding signal,SPIC,"1.18 fold enrichment (6-mer frequency, TF over GST control)"
same,binding signal,ELK4,"1.01 fold enrichment (6-mer frequency, TF over GST control)"
same,binding signal,ELF3,"1.13 fold enrichment (6-mer frequency, TF over GST control)"
same,binding signal,ETV1,"1.01 fold enrichment (6-mer frequency, TF over GST control)"
same,binding signal,ERF,"1.04 fold enrichment (6-mer frequency, TF over GST control)"
same,binding signal,ETS2,"1.03 fold enrichment (6-mer frequency, TF over GST control)"
same,binding signal,ETV3,"1.04 fold enrichment (6-mer frequency, TF over GST control)"
AGAACC,binding signal,ERG,"1.01 fold enrichment (6-mer frequency, TF over GST control)"
same,binding signal,HSF1,"1.55 fold enrichment (6-mer frequency, TF over GST control)"
same,binding signal,SPIC,"1.03 fold enrichment (6-mer frequency, TF over GST control)"
same,binding signal,ELF3,"1.06 fold enrichment (6-mer frequency, TF over GST control)"
ACGAAG,binding signal,HSF1,"1.06 fold enrichment (6-mer frequency, TF over GST control)"
same,binding signal,ELF4,"1.01 fold enrichment (6-mer frequency, TF over GST control)"
same,binding signal,ERF,"1.02 fold enrichment (6-mer frequency, TF over GST control)"
same,binding signal,ETV3L,"1 fold enrichment (6-mer frequency, TF over GST control)"
same,binding signal,ETV7,"1.07 fold enrichment (6-mer frequency, TF over GST control)"
